The record followed here is paper PMC7862700, “An all-to-all approach to the identification of sequence-specific readers for epigenetic DNA modifications on cytosine”.

Holding throughout (assay): DAPPL (digital affinity profiling via proximity ligation, sequencing); 10 mM Tris-HCl pH 7.5, 50 mM NaCl, 1 mM DTT, 4% glycerol, room temperature, 30 min; GST-TFs on glutathione beads, 16-mer random dsDNA library, 0.1% formaldehyde crosslink after washing; high values mean tight binding
One assay has as its target T1, FLI1 (Homo sapiens, UniProt Q01543 1-452).
T1 sequence: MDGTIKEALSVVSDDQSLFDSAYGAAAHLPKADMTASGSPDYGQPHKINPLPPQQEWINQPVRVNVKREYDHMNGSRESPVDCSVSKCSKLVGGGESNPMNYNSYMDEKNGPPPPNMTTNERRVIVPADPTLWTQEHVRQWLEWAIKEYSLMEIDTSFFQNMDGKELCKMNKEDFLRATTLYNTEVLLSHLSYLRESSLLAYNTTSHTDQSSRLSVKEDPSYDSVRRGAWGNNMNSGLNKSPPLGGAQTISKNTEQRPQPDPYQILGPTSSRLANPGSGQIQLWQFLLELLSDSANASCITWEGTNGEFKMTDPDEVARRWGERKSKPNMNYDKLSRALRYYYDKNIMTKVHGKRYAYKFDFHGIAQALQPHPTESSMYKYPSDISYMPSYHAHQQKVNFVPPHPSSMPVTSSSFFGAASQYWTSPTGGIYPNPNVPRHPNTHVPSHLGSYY
To be noted: protein: recombinant; tags: N-terminal GST; dsDNA, one strand shown. The method in brief: (§1)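 In yeast, human transcription factors were expressed with a GST fusion, then pulled down on glutathione beads and given DNA barcodes. Pooled with a tag-only sample, they were exposed to 200 nmole of a 16-mer random double-stranded DNA library (Tris/NaCl/DTT/glycerol buffer, room temperature, 30 min), washed, crosslinked with 0.1% formaldehyde, proximity-ligated using BsaI/T4 ligase for 1 h at 37 °C, PCR-amplified and read on an Illumina NextSeq500. Each hexamer's frequency of reads for a factor, divided by the matching frequency for the tag-only sample, gives the binding signal.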

In the next assay the target is T2, ELK1 (Homo sapiens, UniProt P19419 1-428).
T2 sequence: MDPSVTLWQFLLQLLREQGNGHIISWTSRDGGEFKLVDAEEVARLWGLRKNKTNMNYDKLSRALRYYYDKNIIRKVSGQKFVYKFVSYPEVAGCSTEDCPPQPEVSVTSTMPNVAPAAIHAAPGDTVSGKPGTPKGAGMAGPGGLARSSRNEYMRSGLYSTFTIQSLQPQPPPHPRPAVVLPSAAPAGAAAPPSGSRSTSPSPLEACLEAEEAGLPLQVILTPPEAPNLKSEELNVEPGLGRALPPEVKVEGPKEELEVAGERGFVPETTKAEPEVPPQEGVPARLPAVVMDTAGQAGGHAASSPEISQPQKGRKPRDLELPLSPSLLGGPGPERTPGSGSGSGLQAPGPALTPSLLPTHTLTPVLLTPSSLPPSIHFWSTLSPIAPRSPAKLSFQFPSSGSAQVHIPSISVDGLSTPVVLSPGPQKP
To be noted: protein: recombinant; tags: N-terminal GST; dsDNA, one strand shown. The method in brief: as §1

The target of another assay is T3, GABPA (Homo sapiens, UniProt Q06546 1-454).
T3 sequence: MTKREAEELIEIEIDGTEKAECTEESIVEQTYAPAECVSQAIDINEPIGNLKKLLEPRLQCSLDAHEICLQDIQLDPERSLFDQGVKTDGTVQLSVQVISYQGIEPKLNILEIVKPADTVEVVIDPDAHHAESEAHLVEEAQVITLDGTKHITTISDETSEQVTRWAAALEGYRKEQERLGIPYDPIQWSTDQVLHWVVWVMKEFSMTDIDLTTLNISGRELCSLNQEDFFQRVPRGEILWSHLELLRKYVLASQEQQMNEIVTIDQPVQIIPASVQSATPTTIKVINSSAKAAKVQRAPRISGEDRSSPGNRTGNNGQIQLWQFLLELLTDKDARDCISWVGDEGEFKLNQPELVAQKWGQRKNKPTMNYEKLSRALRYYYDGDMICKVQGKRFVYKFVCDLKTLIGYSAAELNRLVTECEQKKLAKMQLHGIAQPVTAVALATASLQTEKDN
The note with it: protein: recombinant; tags: N-terminal GST; dsDNA, one strand shown. Put shortly: as §1

A further assay addresses T4, ERG (Homo sapiens, UniProt P11308 1-479).
T4 sequence: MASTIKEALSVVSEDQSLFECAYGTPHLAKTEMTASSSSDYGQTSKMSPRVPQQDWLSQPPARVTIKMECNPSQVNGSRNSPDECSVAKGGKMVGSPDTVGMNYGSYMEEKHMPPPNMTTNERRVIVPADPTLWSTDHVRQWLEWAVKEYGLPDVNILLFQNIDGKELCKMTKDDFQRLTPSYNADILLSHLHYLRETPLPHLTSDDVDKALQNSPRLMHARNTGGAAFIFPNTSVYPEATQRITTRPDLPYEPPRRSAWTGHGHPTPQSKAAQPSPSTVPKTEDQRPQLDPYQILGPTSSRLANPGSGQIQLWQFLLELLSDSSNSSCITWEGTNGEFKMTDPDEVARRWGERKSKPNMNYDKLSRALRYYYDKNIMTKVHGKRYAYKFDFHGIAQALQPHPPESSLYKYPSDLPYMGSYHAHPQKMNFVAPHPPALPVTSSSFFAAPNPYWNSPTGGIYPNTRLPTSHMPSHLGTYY
To be noted: protein: recombinant; tags: N-terminal GST; dsDNA, one strand shown. The method in brief: as §1

The next assay has as its target ELF1 (Homo sapiens, UniProt P32519 1-619). To be noted: protein: recombinant; tags: N-terminal GST; dsDNA, one strand shown. Put shortly: as §1
The target in a further assay is T5, EHF (Homo sapiens, UniProt Q9NZC4 1-300).
T5 sequence: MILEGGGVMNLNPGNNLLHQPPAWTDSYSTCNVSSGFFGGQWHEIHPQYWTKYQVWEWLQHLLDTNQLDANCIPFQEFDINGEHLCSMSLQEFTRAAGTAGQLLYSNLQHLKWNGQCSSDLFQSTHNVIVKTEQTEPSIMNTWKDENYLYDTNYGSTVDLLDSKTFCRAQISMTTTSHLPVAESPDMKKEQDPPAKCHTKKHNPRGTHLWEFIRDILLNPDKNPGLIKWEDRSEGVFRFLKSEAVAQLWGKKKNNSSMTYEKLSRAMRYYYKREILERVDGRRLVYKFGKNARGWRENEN
To be noted: protein: recombinant; tags: N-terminal GST; dsDNA, one strand shown. The method in brief: as §1

For the next assay, the target named is SPI1 (Homo sapiens, UniProt P17947 1-270). To be noted: protein: recombinant; tags: N-terminal GST; dsDNA, one strand shown. Put shortly: as §1
Another assay has as its target SPIB (Homo sapiens, UniProt Q01892 1-262). The note with it: protein: recombinant; tags: N-terminal GST; dsDNA, one strand shown. Put shortly:
as §1

The target of a further assay is T6, ELK3 (Homo sapiens, UniProt P41970 1-407).
T6 sequence: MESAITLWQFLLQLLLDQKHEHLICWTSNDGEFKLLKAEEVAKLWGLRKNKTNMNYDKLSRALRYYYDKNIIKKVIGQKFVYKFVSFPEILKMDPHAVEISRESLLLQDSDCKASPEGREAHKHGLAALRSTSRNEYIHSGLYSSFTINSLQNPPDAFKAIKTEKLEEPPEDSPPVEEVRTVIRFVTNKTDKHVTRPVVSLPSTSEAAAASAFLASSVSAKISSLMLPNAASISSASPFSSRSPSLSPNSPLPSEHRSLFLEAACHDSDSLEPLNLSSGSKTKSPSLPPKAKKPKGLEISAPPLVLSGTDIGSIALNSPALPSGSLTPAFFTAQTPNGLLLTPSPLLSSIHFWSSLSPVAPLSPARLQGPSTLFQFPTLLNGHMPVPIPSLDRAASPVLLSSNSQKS
The note with it: protein: recombinant; tags: N-terminal GST; dsDNA, one strand shown. The method in brief: as §1

For another assay, the target named is T7, FEV (Homo sapiens, UniProt Q99581 1-238).
T7 sequence: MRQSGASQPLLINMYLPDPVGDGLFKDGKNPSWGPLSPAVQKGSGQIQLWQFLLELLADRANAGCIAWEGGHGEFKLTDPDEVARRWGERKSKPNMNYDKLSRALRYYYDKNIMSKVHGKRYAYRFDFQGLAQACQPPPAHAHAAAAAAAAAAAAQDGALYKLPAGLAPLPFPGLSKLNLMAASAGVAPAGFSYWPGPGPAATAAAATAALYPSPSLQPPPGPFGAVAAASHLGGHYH
The note with it: protein: recombinant; tags: N-terminal GST; dsDNA, one strand shown. The method in brief:
as §1

The next assay deals with ETV5 (Homo sapiens, UniProt P41161 1-510). To be noted: protein: recombinant; tags: N-terminal GST; dsDNA, one strand shown. Put shortly: as §1
Chain of ETV5 (P41161 whole entry): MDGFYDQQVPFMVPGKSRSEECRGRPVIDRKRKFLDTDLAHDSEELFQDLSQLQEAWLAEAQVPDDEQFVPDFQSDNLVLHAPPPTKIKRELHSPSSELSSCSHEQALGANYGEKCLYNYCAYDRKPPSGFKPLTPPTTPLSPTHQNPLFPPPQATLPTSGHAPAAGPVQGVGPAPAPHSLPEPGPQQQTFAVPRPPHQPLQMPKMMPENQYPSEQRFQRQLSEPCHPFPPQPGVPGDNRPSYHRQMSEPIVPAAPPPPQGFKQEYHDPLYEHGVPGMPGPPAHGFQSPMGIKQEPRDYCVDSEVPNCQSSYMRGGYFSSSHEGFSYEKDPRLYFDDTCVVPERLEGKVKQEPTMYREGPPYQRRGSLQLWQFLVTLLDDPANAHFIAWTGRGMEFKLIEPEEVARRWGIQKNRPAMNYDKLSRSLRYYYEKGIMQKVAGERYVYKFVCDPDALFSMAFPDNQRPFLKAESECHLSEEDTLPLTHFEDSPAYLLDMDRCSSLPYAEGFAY
Another assay deals with HSF1 (Homo sapiens, UniProt Q00613 1-529). To be noted: protein: recombinant; tags: N-terminal GST; chain copies: 3; dsDNA, one strand shown. Put shortly:
as §1

The target of another assay is T8, SPIC (Homo sapiens, UniProt Q8N5J4 1-248).
T8 sequence: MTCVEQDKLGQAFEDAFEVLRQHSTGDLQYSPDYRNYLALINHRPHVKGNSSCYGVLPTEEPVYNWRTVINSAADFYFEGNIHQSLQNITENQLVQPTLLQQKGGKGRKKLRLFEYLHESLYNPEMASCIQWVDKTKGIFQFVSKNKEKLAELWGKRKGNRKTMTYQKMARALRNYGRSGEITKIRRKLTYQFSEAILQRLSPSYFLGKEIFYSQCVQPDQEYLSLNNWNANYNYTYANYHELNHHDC
The note with it: protein: recombinant; tags: N-terminal GST; dsDNA, one strand shown. The method in brief: as §1

Another assay addresses ELF4 (Homo sapiens, UniProt Q99607 1-663). To be noted: protein: recombinant; tags: N-terminal GST; dsDNA, one strand shown. The method in brief: as §1
Another assay concerns the target T9, ELK4 (Homo sapiens, UniProt P28324-2 1-405).
T9 sequence: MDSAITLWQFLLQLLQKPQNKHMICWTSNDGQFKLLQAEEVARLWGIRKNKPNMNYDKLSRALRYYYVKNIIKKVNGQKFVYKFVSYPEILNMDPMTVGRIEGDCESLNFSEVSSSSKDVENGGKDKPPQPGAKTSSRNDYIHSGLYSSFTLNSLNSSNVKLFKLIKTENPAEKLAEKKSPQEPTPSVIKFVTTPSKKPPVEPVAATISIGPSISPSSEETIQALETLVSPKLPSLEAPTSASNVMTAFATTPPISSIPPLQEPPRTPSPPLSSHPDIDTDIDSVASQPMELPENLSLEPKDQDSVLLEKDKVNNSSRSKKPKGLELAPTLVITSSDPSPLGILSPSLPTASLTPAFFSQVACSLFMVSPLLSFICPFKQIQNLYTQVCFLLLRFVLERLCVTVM
To be noted: protein: recombinant; tags: N-terminal GST; dsDNA, one strand shown. Put shortly:
as §1

Another assay concerns the target T10, ETV2 (Homo sapiens, UniProt O00321 1-342).
T10 sequence: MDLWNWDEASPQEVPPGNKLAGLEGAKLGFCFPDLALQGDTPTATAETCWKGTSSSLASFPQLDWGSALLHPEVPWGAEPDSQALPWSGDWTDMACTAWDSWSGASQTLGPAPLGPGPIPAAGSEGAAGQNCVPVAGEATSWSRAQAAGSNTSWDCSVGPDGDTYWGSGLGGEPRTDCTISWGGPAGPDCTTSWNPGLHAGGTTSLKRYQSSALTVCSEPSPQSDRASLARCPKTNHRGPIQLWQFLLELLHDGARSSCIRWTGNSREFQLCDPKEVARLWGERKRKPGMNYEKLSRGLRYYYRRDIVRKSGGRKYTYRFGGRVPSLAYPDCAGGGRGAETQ
The note with it: protein: recombinant; tags: N-terminal GST; dsDNA, one strand shown. The method in brief:
as §1

Another assay has as its target T11, ELF3 (Homo sapiens, UniProt P78545 1-371).
T11 sequence: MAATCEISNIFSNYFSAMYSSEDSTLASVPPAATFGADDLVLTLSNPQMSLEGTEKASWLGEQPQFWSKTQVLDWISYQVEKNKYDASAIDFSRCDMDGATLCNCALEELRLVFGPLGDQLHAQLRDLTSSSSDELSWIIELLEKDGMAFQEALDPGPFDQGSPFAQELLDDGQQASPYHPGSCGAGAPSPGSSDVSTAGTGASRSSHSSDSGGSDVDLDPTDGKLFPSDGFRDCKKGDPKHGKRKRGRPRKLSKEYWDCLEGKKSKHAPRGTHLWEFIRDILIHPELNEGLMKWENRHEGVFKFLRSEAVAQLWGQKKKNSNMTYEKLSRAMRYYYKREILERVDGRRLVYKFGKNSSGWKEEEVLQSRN
The note with it: protein: recombinant; tags: N-terminal GST; dsDNA, one strand shown. Put shortly:
as §1

Another assay deals with CRX (Homo sapiens, UniProt O43186 1-299). The note with it: protein: recombinant; tags: N-terminal GST; dsDNA, one strand shown. The method in brief:
as §1

The target in the next assay is ETV1 (Homo sapiens, UniProt P50549 1-477). The note with it: protein: recombinant; tags: N-terminal GST; dsDNA, one strand shown. Put shortly: as §1
Chain of ETV1 (P50549 whole entry): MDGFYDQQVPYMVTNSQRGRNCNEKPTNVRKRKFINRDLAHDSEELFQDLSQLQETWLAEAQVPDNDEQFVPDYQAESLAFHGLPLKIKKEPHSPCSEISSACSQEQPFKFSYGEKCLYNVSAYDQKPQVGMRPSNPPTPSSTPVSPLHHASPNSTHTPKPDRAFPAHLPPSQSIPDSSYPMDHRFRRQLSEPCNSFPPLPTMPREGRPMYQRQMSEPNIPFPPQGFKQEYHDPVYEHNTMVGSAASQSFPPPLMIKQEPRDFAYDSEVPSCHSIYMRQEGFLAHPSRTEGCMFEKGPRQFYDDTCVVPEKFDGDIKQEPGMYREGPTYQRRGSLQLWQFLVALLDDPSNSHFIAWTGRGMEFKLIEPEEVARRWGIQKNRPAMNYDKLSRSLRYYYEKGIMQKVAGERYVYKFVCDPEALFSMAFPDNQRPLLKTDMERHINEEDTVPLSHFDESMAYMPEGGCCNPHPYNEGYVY

Chain of HSF1 (Q00613 whole entry): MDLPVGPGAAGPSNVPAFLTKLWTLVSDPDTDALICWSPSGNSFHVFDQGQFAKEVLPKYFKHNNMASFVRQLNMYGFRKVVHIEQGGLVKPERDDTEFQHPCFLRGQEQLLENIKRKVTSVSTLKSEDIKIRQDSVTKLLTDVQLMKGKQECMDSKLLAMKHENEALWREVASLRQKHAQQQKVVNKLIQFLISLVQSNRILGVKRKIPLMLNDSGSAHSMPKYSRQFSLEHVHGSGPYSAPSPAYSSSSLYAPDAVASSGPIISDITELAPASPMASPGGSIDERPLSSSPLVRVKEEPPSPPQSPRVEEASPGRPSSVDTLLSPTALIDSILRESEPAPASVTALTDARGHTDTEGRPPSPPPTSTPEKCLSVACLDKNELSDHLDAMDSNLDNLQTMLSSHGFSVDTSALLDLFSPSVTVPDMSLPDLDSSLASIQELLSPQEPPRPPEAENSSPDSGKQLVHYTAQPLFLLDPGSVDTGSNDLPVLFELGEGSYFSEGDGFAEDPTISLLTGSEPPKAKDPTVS
Chain of SPIB (Q01892 whole entry): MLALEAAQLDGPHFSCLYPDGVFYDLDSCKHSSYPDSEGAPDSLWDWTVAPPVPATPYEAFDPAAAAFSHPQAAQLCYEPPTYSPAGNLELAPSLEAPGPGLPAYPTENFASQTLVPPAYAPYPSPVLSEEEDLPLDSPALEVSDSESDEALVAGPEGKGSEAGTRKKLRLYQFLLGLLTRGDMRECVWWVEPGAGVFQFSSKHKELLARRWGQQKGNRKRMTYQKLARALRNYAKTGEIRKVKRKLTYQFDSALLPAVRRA
Chain of ELF4 (Q99607 whole entry): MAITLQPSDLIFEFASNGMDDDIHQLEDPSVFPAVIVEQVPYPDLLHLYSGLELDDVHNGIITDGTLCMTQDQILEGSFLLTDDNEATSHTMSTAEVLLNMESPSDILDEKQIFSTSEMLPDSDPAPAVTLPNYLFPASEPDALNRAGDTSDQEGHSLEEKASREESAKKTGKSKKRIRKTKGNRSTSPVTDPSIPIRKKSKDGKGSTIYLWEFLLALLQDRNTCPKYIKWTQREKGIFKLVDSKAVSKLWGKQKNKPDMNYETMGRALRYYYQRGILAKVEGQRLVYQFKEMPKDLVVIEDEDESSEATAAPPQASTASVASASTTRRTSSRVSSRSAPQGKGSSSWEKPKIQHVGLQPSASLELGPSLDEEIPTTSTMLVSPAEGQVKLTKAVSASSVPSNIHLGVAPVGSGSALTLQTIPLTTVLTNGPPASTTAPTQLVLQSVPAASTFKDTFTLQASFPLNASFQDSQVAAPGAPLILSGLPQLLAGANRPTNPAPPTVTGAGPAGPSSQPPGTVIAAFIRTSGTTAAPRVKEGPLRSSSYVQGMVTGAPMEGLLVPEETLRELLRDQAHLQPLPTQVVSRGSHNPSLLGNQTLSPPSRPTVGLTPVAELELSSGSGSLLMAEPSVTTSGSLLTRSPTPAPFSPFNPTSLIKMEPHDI
Chain of CRX (O43186 whole entry): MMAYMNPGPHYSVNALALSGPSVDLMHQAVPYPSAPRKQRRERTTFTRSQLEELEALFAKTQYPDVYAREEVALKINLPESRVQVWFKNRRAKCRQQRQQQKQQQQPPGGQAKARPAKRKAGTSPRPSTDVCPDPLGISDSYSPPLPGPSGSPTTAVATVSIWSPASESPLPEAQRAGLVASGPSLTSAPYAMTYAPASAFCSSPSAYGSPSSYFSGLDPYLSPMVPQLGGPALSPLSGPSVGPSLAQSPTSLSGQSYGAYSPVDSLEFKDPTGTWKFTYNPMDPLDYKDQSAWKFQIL
Chain of ELF1 (P32519 whole entry): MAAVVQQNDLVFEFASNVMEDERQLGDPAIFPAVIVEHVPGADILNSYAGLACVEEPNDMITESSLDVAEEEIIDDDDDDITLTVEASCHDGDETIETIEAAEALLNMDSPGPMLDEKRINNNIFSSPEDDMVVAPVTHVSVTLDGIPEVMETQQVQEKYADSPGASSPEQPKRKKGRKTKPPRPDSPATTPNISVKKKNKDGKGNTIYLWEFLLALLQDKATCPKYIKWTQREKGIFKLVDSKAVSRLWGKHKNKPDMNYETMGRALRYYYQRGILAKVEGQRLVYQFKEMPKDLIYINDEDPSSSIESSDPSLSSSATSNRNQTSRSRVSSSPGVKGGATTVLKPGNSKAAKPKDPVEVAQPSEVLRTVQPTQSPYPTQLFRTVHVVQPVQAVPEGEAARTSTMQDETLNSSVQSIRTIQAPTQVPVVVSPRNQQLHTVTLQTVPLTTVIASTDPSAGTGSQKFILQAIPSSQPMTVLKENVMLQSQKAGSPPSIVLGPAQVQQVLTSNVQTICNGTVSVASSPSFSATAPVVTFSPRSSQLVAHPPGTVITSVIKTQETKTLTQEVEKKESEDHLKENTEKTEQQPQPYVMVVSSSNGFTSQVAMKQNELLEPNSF

In the case of AGAAGC, the binding signal in the assay with FLI1 is 1.11 fold enrichment (6-mer frequency, TF over GST control); with ELK1, 1.15 fold enrichment (6-mer frequency, TF over GST control); with GABPA, 1.12 fold enrichment (6-mer frequency, TF over GST control); with ERG, 1.16 fold enrichment (6-mer frequency, TF over GST control); with ELF1, 1.08 fold enrichment (6-mer frequency, TF over GST control); with EHF, 1.21 fold enrichment (6-mer frequency, TF over GST control). In addition, the binding signal in the assay with SPI1 is 1.22 fold enrichment (6-mer frequency, TF over GST control); with SPIB it was 1.15 fold enrichment (6-mer frequency, TF over GST control); with ELK3, 1.1 fold enrichment (6-mer frequency, TF over GST control); with FEV it was 1.14 fold enrichment (6-mer frequency, TF over GST control); in the assay with ETV5, 1.12 fold enrichment (6-mer frequency, TF over GST control); with HSF1 it was 1.96 fold enrichment (6-mer frequency, TF over GST control). The binding signal with SPIC was 1.28 fold enrichment (6-mer frequency, TF over GST control); with ELF4, 1.13 fold enrichment (6-mer frequency, TF over GST control); in the assay with ELK4, 1.07 fold enrichment (6-mer frequency, TF over GST control); in the assay with ETV2 it was 1.22 fold enrichment (6-mer frequency, TF over GST control); with ELF3, 1.09 fold enrichment (6-mer frequency, TF over GST control); with CRX it was 1.32 fold enrichment (6-mer frequency, TF over GST control). The binding signal with ETV1 was 1.11 fold enrichment (6-mer frequency, TF over GST control).
